Active and inactive are the calls of the source. A call without a number means that no potency is given here. Calls come from the whole dose curve; as a rule, active = well fitted inhibition curve with a large enough effect; inconclusive = small, poorly fitted or top-dose-only effect; inactive = flat fitted curve, though single readings scatter.
Molecular target: Luciferin 4-monooxygenase (Photinus pyralis) (UniProt P08659)
Assay: Primary firefly luciferase (FLuc) qHTS assay for identification of artifact compounds. (AID 1845220); note: nearly all actives have a fitted effect of over 60% in size
Conditions: purified firefly luciferase, luminescence, 5 min; series mostly up to 54.1 µM
From the text: PI: Alexander Tropsha Ph.D.
UNC Eshelman School of Pharmacy
University of North Carolina, Chapel Hill, North Carolina
Hits from high-throughput screening (HTS) of chemical libraries are often false positives due to their interference with the assay detection technology. In response to this problem, we generated the largest publicly available library of chemical liabilities and developed a free webtool to predict HTS artifacts, both of which are described herein. More specifically, we generated, curated, and integrated HTS datasets for thiol reactivity, redox activity, and luciferase (firefly and nano) activity. Using these curated datasets, we developed and validated several Quantitative Structure-Interference Relationship (QSIR) models to predict nuisance behavior. […] These models were employed for virtual profiling of the National Center for Advancing Translational Science's (NCATS) in-house library, and 256 compounds for each assay were selected for the experimental validation of nuisance behavior. The BA for these external predictions ranged from 58 to 78% for compounds within the applicability domains of the models. […] The models developed in this study, along with aggregation models previously developed by our group (SCAM Detective) were implemented in "Liability Predictor," an online tool which may be used as part of chemical library design or for triaging HTS hits. Both the models and the curated datasets are publicly available at https://liability.mml.unc.edu/.
SEQUENCE No. (e.g., 1, 2, 3, etc.); […] (e.g., Cells, Incubation, Reagent, etc.); VALUE; DESCRIPTION.
1; Reagent; 3 uL; Luciferase substrate mixture.
2; Compounds and control; 16 nL; Kalypsis pin tool (Wako USA) equipped with a 1536-well pin head.
4; Reagent; 1 uL; Luciferase enzyme.
6; Detection; Luminescence, ViewLux microplate reader.
NOTES (numbers refer to Sequence numbers above)
1. 3 uL of luciferase substrate mixture containing D-luciferin and ATP (final concentrations of 10 uM and 10 uM, respectively) in assay buffer (10 mM Mg-acetate, 0.01% Tween-20, 0.05% bovine serum albumin, 50 mM Tris acetate, pH 7.6) was dispensed into all wells of a 1536-well assay plate (solid-bottom white plate; Greiner Bio One, Monroe, NC).
2. A Wako Pin-tool (Wako Automation, Richmond, VA) was used to transfer 16 nL of compounds (consisting of 7-plates in qHTS format, final concentration range 18.3 nM to 114 uM) or control PTC124 (final concentration range 1.22 nM to 40 uM).
3. 15 min. incubation at room temperature protected from light.
4. 1 uL of luciferase enzyme (final concentration 10 nM, Photinus pyralis luciferase) or buffer was dispensed for a final assay volume of 4 uL.
5. Plates were centrifuged (121xg, 15 seconds) and incubated for 5 minutes.
6. Samples were read for luminescence on a ViewLux CCD imager (PerkinElmer). Data were normalized to no-enzyme (0% activity) and no-inhibitor (DMSO; 100%) controls and the resulting percent inhibition data were fitted to a 4-parameter Hill equation using NCATS in-house software.
Potency is the fitted concentration of half-maximal effect.

SMILES | Potency | activity change, negative = inhibition
C=C1C(=O)O[C@@H]2C[C@@]3(C)C[C@@H](O)C[C@H](C)C3=C[C@H]12 | inactive | 
CNC(=O)[C@@H](c1ccccc1)N1CCc2cc(OC)c(OC)cc2[C@@H]1CCc1ccc(C(F)(F)F)cc1 | inactive | 
COC(=O)c1ccc(N2CCN(C)CC2)c(NC(=O)c2cccc(OC)c2)c1 | inactive | 
CN1CCC(NC(=O)c2cc(-c3c(O)cc(O)cc3Oc3ccc([N+](=O)[O-])cc3)on2)CC1 | inactive | 
CC(C)=CCC/C(C)=C/COCC1OC(n2ccc(=O)[nH]c2=O)C(O)C1O (stereo not given) | inactive | 
CC1(CO)CC(O)[C@]2(C(=O)O)CCC34CC3(C=CC3[C@]5(C)C(CC[C@]34C)C(C)(CO)[C@@H](O)[C@H](O)[C@@H]5O)C2C1 (stereo not given in full) | inactive | 
CC(C)CCNc1ncccc1C(=O)N1CCN(Cc2ccccc2)CC1 | inactive | 
C=C(C)Cn1c(SCC(=O)c2cccs2)nc2sc3c(c2c1=O)CCCC3 | inactive | 
COc1ccc(N(C(=O)Nc2c(C)cccc2C)c2cc(Nc3ccc(N4CCN(C)CC4)cc3)ncn2)c(OC)c1 | inactive | 
C=C1CCC[C@]2(C)CC/C(=C(/CO)C(=O)OC)C[C@@H]12 | inactive | 
Cn1cc(-c2ccc3c(c2)CCN3C(=O)Cc2cccc(C(F)(F)F)c2)c2c(N)ncnc21 | inactive | 
CC(=O)N1CCN(CCOc2ccc(C3CCN(C4=Nn5c(nnc5C(F)(F)F)CC4)CC3)cc2)CC1 | inactive | 
Cn1c(=O)c2c(ncn2Cc2ccc(C(C)(C)C)cc2)n(C)c1=O | inactive | 
O=c1ccc2ccc(OCCCCN3CCN(c4cccc5sccc45)CC3)cc2[nH]1 | inactive | 
CC(=O)Nc1nc(C)c(-c2nc(N3CCCC(O)C3)no2)s1 (stereo not given) | inactive | 
COc1c2c(nc3occc13)C(CC=C(C)C)(OC)C(O)CC2 (stereo not given) | inactive | 
CC(=O)NC(C)c1cnc(-c2cnc(Oc3ccc(OC(C)C)cc3)s2)s1 (stereo not given) | inactive | 
O=C(Nc1cccc(C(F)(F)F)c1)Nc1ccc(Br)cc1-c1nn[nH]n1 | inactive | 
CC(C)(C)c1ccc2c(c1)CC[C@H]2NC(=O)Nc1cccc2[nH]ncc12 | inactive | 
C[C@@H]1O[C@@H](O[C@H]2[C@H](OC(=O)[C@]34CCC(C)(C)C[C@H]3C3=CCC5[C@@]6(C)C[C@H](O)[C@H](O[C@@H]7O[C@H](CO)[C@@H](O)[C@H](O)[C@H]7O)[C@](CO)(C(=O)O)C6CC[C@@]5(C)[C@]3(C)C[C@H]4O)OC[C@H](O)[C@@H]2O)[C@H](O)[C@H](O)[C@H]1O[C@@H]1OC[C@@H](O)[C@H](O[C@@H]2OC[C@](O)(CO)[C@H]2O)[C@H]1O (stereo not given in full) |  | 1.03% [at 11.6 µM] (inactive)

SMILES | Potency | activity change, negative = inhibition
Fc1ccc(CN2CCC(Nc3ccc(C(F)(F)F)nn3)CC2)cc1F | inactive | 
C/C=C(\C)C(=O)O[C@@H]1[C@@H](C)[C@]2(O)[C@@H]3C=C(C)C(=O)[C@H]3CC(CO)=C[C@H]2C2C(C)(C)[C@@]21OC(=O)C(C)CC (stereo not given in full) | inactive | 
C=CC(=O)N1CCC[C@@H](n2nc(-c3cccc(C(=O)Nc4ccc(C(C)C)c(C)c4)c3)c3c(N)ncnc32)C1 | 6.75 µM (active) | 
CCCCOC(=O)NS(=O)(=O)c1sc(CC(C)C)cc1-c1ccc(Cn2ccnc2)cc1 | inactive | 
CCc1c(Cl)c(O)c(Cl)c(O)c1C(=O)O[C@H]1[C@H](O)[C@H](OC)[C@H](OC/C2=C\C=C\C[C@H](O)/C(C)=C\[C@H](CC)[C@@H](O[C@@H]3OC(C)(C)[C@@H](OC(=O)C(C)C)[C@H](O)[C@@H]3O)/C(C)=C/C(C)=C/C[C@@H]([C@@H](C)O)OC2=O)O[C@@H]1C | inactive | 
CC(C)CCNC(=O)c1ccc2c(c1)nc(Nc1n[nH]c3ccc(-c4ccccc4OC(F)(F)F)cc13)n2C1CCC(O)CC1 (stereo not given) | inactive | 
C[C@H](Oc1cc(-c2cnn(C3CCNCC3)c2)cnc1N)c1c(Cl)ccc(F)c1Cl | inactive | 
C=C1[C@H]2CC[C@H](C(=O)O)[C@@]23CC[C@H](C3)C1(C)C | inactive | 
O=C(/C=C/c1ccccc1O)O[C@@H]1O[C@H](CO)[C@@H](O)[C@H](O)[C@H]1O | inactive | 
C=C1C(=O)O[C@@H]2[C@H]1CCC(C)=C(CCC(=O)O)[C@@]2(C)O | inactive | 
NS(=O)(=O)c1ccc(NC(=O)Nc2ccc(F)cc2)cc1 | inactive | 
C=C1C(=O)OC2CC(C)=C(C(C)CCCOC(C)=O)C(OC(=O)CC(C)CC)C12 (stereo not given) | inactive | 
CCCOc1ccc(S(=O)(=O)N2CCN(CCO)CC2)cc1-c1nc2c(CCC)cn(CC)c2c(=O)[nH]1 | inactive | 
COc1cccc(OCCCN)c1-c1cc(Nc2cnc(C#N)cn2)n[nH]1 | inactive | 
Cc1nc(C#Cc2ccnc(Cl)c2)c(C)n1-c1ccc(OC(F)(F)F)cc1 | inactive | 
CC[C@@H](C)Nc1cc(C(=O)NC2CC3CC[C@@H](C2)N3c2ccc(C(=O)C3CC3)cn2)c(C)cc1C(N)=O (stereo not given in full) | inactive | 
C=C(C)[C@@H]1CC[C@]2(C(=O)O)CC[C@]3(C(=O)O)[C@H](CCC4[C@@]5(C)CCC(=O)C(C)(C)C5CC[C@]43C)C12 (stereo not given in full) | inactive | 
CC(=O)O[C@H]1C[C@H](OC(C)=O)[C@]2(C)[C@H](CC[C@@]34O[C@@H]3C3=C(C)C(=O)O[C@@H]3C[C@H]42)C1(C)C | inactive | 
CC1CC(=O)C2=C(C1)C1OC1C1(O)C2C(=O)c2cccc(O)c2C1O (stereo not given) | inactive | 
CC[C@@H](C)Nc1cc(C(=O)NC2CC3CCC(C2)N3c2ccc(C(=O)C3CC3)cn2)c(C)cc1C(N)=O (stereo not given in full) | inactive | 

Source: PubChem BioAssay (NCATS)
